Only some compounds are listed: those with a hit (about 7.1% of all), similar ones and a draw of the others.
ATXN viability = Viability Counterscreen for Primary qHTS for Inhibitors of ATXN expression; S2 cells (HEK-293 line with an ATXN2-luciferase reporter) viability, CellTiter-Fluor protease fluorescence, 24 h; Potency, µM (top dose mostly 56.7 µM), most hits filed as cytotoxic; actives 0.49% (n = 400,000); also: potency is read from the fitted curve at half-maximal effect; nearly all actives have a fitted effect of over 40% in size
MCF10A rerep = A quantitative high throughput screen for small molecules that induce DNA re-replication in MCF 10a normal breast cells; MCF 10A DNA re-replication, Hoechst nuclear intensity, 48 h; Potency, µM (highest dose often 46.1 µM), inactives show at the top dose activity, positive = re-replication, most hits filed as activators; actives 2.9% (n = 350,000); also: potency is read from the fitted curve at half-maximal effect; % of control where 0% means no effect; nearly all actives have a fitted effect of over 50% in size
PINK1 expr mod = A Quantitative High throughput Screen to Identify Chemical Modulators of PINK1 Expression; PINK1 immunofluorescence, high-content cytometry, 24 h; Potency, µM (doses to about 76.6 µM), for inactives: at the highest dose activation (PINK1 increase), most hits filed as activators; actives 0.2% (n = 410,000); AID 624263, 2012; active = well fitted activation curve with a large enough effect; inconclusive = small, poorly fitted or top-dose-only effect; cell line not stated here; also: potency is read from the fitted curve at half-maximal effect; % of control where 0% means no effect; nearly all actives have a fitted effect of over 65% in size
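Decision-based qHTS: stable cells, 24 h exposure to five compound concentrations, CCCP as control. Fixed cells stained for PINK1 plus nuclear, mitochondrial and cell markers, cytometer read.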
IL1B secr inh = qHTS for Inhibitors of Inflammasome Signaling: IL-1-beta AlphaLISA Primary Screen. THP-1 LPS/ATP IL-1B secretion, AlphaLISA, 16 h; active compounds read low. activity change, % at 57.5 µM. actives 4.7% (n = 360,000). AID 743279, 2014; in the data active = activity change below about -50%; inconclusive = mostly about -30% to -49%; also: % is scaled to controls: 0 for no effect and ±100 for the full control effect
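Secreted IL-1B measured by AlphaLISA bead assay after 16 h compound exposure of THP-1 cells; compounds (final up to 57.5 uM) added 1 h before LPS (250 ng/mL) and ATP (1.25 mM) stimulation; lower signal means less secretion.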
SW480 rerep = A quantitative high throughput screen for small molecules that induce DNA re-replication in SW480 colon adenocarcinoma cells; SW480 DNA re-replication, Hoechst DNA content imaging, 48 h; Potency, µM (series often up to 46.1 µM), without a hit: at the highest dose re-replication activation, actives largely listed as activators; actives 1.8% (n = 340,000); also: potency is read from the fitted curve at half-maximal effect; % of control where 0% means no effect; nearly all actives have a fitted effect of over 55% in size
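250 cells/well; 23 nL cpd via pin tool; 48 hr, 37 C, 5% CO2; Hoechst 40 min; imager read of total nuclear intensity, ex 405/em 500-530 nm.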
ATXN2 expr inh = Primary qHTS for Inhibitors of ATXN expression | HEK-293 ATXN2-luciferase reporter, luminescence, 24 h | Potency, µM (titrated, usually from 57 µM), for the others: top-dose activity change, negative = inhibition, hits mostly inhibitors | actives 0.72% (n = 360,000); also: potency is read from the fitted curve at half-maximal effect; % is scaled to controls: 0 for no effect and ±100 for the full control effect; nearly all actives have a fitted effect of over 55% in size
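qHTS (up to 57 uM final) was run with 24 h compound exposure of reporter cells at 37 °C. Each well was multiplexed: SteadyGlo luminescence measured ATXN2-luciferase expression after a fluorogenic Gly-Phe-AFC viability readout (25 uM final).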
Numbers without * were called inactive; i = inactive; ? = inconclusive; · = no result shown; ! = not active in a repeat; [ ] = remark or other dose. Unless noted, calls follow the shape of the dose curve; as a rule, active = well fitted curve in the direction sought with a large enough effect; inconclusive = small, poorly fitted or top-dose-only effect, or another doubt; inactive = no such curve, though single readings can be large; an effect the other way counts as inactive or inconclusive.

SMILES	ATXN viability	MCF10A rerep	PINK1 expr mod	IL1B secr inh	SW480 rerep	ATXN2 expr inh
O=C(C1CCN(S(=O)(=O)c2ccc(Br)s2)CC1)N1CCN(c2ccc(F)cc2)CC1	?	·	0%	·	·	6%
Cc1cc(-c2nc3ncccc3o2)ccc1NC(=O)c1ccccc1Br	?	·	6%	·	·	24%
Cn1c(N2CCNCC2)nc2ccccc21	i	-2%	4%[38.3 µM]	1	-9%	-9%
CCc1ccc(N2C(=O)NC(=O)/C(=C\c3cccn3CCOc3ccc(C(C)C)cc3)C2=O)cc1	?	7.3µM*	11%	-22	?	-26%
Nc1ccc(Cl)cc1C(=O)c1ccccc1F	i	·	·	·	·	0%
O=C1NC(=O)C(CCc2ccncc2)(Cc2cccc(Cl)c2Cl)C(=O)N1c1ccc(Br)cc1 (stereo not given)	?	4.6µM*	-5%	26	12µM*	-6%
CC(=O)O[C@H]1[C@H]2O[C@]23[C@@H]2CC[C@]4(O)C[C@@H](O)CC[C@]4(C)C2CC[C@]3(C)[C@H]1c1ccc(=O)oc1 (stereo not given in full)	?	19%	-1%	?	0%	0.32µM*
CCCCC[C@@H](O)C1C(=O)OC(C)[C@H](O)/C=C/C=C/C=C/C=C/C=C(\C)C(O)C(O)C(O)C[C@H](O)C[C@H](O)C[C@H](O)C[C@H](O)C[C@@H]1O (stereo not given in full)	i	·	·	·	·	·
COC(=O)C1=C(c2ccc(OC(F)(F)F)cc2)C[C@@H]2CC[C@H]1N2C(=O)NCCOc1ccccc1Cl	?	27%	?	-58*	13%	?
CC1CCC/C=C/C2CC(O)CC2C(O)/C=C/C(=O)O1 (stereo not given)	?	?	-2%	-56*	0.1µM*	?
O=c1[nH]c2ccccc2n1C1CCN(C(CCc2ccccc2)c2nnnn2C2CCCCC2)CC1 (stereo not given)	·	·	1%	-61*	·	14µM*
CCN(CC)c1ccc(CN2CC=C(c3ccc(F)cc3)CC2)cc1	?	?	?	0	-4%	?
Clc1ccc(CS[C@@H](Cn2ccnc2)c2ccc(Cl)cc2Cl)cc1	·	?	·	·	-4%[20.6 µM]	·
Nc1ccccc1-[n+]1c(-c2ccccc2)cc(-c2ccccc2)cc1-c1ccccc1	i	17%	0%	-96*	-16%	1%
CCOP(=O)(OCC)c1nc(-c2ccc(F)cc2)oc1NCc1ccccc1	·	4.1µM*	3%	-54*	-18%	-21%
COc1ccc(C(=O)C2CN(C)CC2c2ccc(Cl)cc2)cc1 (stereo not given)	i	?	3%	?	-39%	-11%
CS(=O)(=O)c1ccc(C(=O)C2C(=O)CCCC2=O)c([N+](=O)[O-])c1	i	·	·	·	·	1%[116 µM]
CCCNC(=O)c1c(N)n(Cc2ccco2)c2nc3ccccc3nc12	·	2.1µM*	-4%[38.3 µM]	-89*	?	-29%
CN1[C@H]2CC(=O)C[C@@H]1[C@@H](O)C2	i	·	·	·	·	·
Nc1ccc(N)cc1	?	-10%	·	·	12%	?
O=C1NC(=O)C(=Cc2ccc(-c3ccc(Cl)cc3)o2)C(=O)N1	28µM*	25%	1%	-108*	-1%	?
COc1ccc(NC(=O)c2ccco2)cc1NC(=O)COc1cc(C)cc(C)c1	?	·	5%	·	·	-19%
CC1CCC(NC(=O)c2cc3c(=O)n(C)c4ccccc4c3n2C)CC1 (stereo not given)	i	?	8%	0	-5%	3%
CN1c2ccccc2C(NCCCCCCC(=O)O)c2ccc(Cl)cc2S1(=O)=O (stereo not given)	·	0%	·	·	2%	·
O=c1c2ccccc2nc(/C=C/c2ccccc2F)n1-c1ccccc1O	i	32%	-2%	-87*	?	9%
SMILES	ATXN viability	MCF10A rerep	PINK1 expr mod	IL1B secr inh	SW480 rerep	ATXN2 expr inh
c1cc(CN2CCCC3(CCNCC3)C2)ccn1	·	·	0%	·	·	·
CCN(CC)C(=O)c1ccc(NC(=O)c2cccc(C(F)(F)F)c2)cc1	i	-1%	2%	?	?	-11%
COc1ccc(/C=C/C2=CCN(C)CC2)cc1	i	?	1%	-2	-6%	·
COC(=O)C1=C(c2cccc(OCc3ccccc3)c2)C[C@@H]2CC[C@H]1N2C(=O)NCc1ccccc1	?	9%	-1%	-17	2%	?
c1ccc(OCc2ccc(CCCN3CCOCC3)cc2)cc1	i	24µM*!	-1%	4	3%	6%
Cc1ccc(Cl)cc1N1CCN(C(=O)c2cn(C)c(=O)c3c2c2ccccc2n3C)CC1	?	?	10%[38.3 µM]	-68*	?	?
COc1ccc(C2=NCC(=O)N(CC(=O)NCc3ccco3)c3sc4c(c32)CCCC4)cc1OC	?	-8%	·	-56*	-1%	8%
C#CCN[C@H](C)Cc1ccccc1	i	?	1%	11	3.2µM*	5%
S=C(SSC(=S)N1CCCCC1)N1CCCCC1	10µM*!	·	·	·	·	-90%
O=c1[nH]c2ccccc2n1C1CCN(C(c2cccs2)c2nnnn2Cc2ccccc2)CC1 (stereo not given)	·	·	-1%	?	·	?
COC[C@H]1OC(=O)c2coc3c2[C@@]1(C)C1=C(C3=O)[C@@H]2CCC(=O)[C@@]2(C)C[C@H]1OC(C)=O	i	?	1%	-101*	8%	-23%
Nc1c2c(nc3sc4c(c13)CCCC4)CCCCC2	?	?	?	-18	-5%	-17%
O=C(Nc1ccccc1-c1ccc(Cl)cc1)c1cccnc1Cl	i	·	·	·	·	?
O=C(Nc1ccc(F)cc1)[C@@H](c1ccccc1)N1Cc2ccccc2C1=O	?	·	1%	·	·	-10%
N#Cc1ccc2nc(-c3ccc(CN4CCC(n5c(=O)[nH]c6ccccc65)CC4)cc3)c(-c3ccccc3)nc2c1	?	·	-1%	-66*	·	?
CC(C)c1c(C(=O)N(C)Cc2cccc3ncccc23)cnn1-c1nccc(-c2ccccc2F)n1	?	·	-1%	·	·	·
CCOC(=O)CC(NC(=O)C(Cc1ccc(N(CCCl)CCCl)cc1)NC(C)=O)C(=O)OCC (stereo not given)	?	?	-1%	-79*	?	-80%

Compound activity as filed in PubChem.
